Active and inactive are the calls of the source. How the source made its calls: active means hit-call score of the fitted dose curve at least 0.9, where 1 is the maximum; inactive means score below 0.9.

The experiment is described as follows: BSK_4H_Eotaxin3: BioMAP Diversity Plus: 4H Assay for Eotaxin 3 Biomarker Activity (AID 2283000). As to conditions: primary human endothelial cells (HUVEC); actives raise or lower the signal. The protocol:
BSK_4H is a cell-based, multiplexed-readout assay that uses umbilical vein endothelium, a human vascular primary cell, with measurements taken at 24 hours after chemical dosing in a 96-well plate.BSK_4H_Eotaxin3 is an assay component measured in the BSK_4H assay. It measures Eotaxin-3 antibody related to regulation of gene expression using ELISA technology.Data from the assay component BSK_4H_Eotaxin3 was analyzed into 1 assay endpoint. This assay endpoint, BSK_4H_Eotaxin3, was analyzed with bidirectional fitting relative to DMSO as the negative control and baseline of activity. Using a type of binding reporter, gain or loss-of-signal activity can be used to understand changes in the signaling as they relate to the gene CCL26. Furthermore, this assay endpoint can be referred to as a primary readout, because this assay has produced multiple assay endpoints where this one serves a signaling function. To generalize the intended target to other relatable targets, this assay endpoint is annotated to the cytokine intended target family, where the subfamily is chemotactic factor.
The levels of cell surface (or secreted, indicated by the prefix "s") biomarker endpoints were measured by ELISA. Overt cytotoxicity to cells in confluent adherent cultures (all systems other than the BT system) was assessed by measuring total protein levels using sulforhodamine B (SRB) staining in parallel cultures at the time of biomarker measurements, indicated as SRB endpoints. For proliferation assays for adherent cell types, individual cell types are cultured at sub-confluence and relative cell numbers quantified by SRB staining at time points optimized for each system (48 h: 3C and CASM3C systems; 72 h: BT and HDF3CGF systems; 96 h: SAg system). SRB was performed by staining cells with 0.1% SRB after fixation with 10% TCA and reading wells at 560 nm.Viability and proliferation of PBMC (T cells) was quantified by Alamar Blue reduction for the SAg and BT systems. For PBMC viability (referred to as PBMC Cytotoxicity within the assay endpoint names), cells were plated (75,000/well in a 96-well plate) and then chemical samples added for 1 h before addition of activators, SEB and TSST-1 (20 ng/mL final concentration each). Cells were incubated for 90 h. Then, Alamar Blue (20 uL/well) (Invitrogen, Cat DAL1100) was added for 6 h, and the plates were read with a fluorescence microplate reader at 546/580 nm (excitation/emission). For PBMC proliferation, cells were plated and activated as above but incubated for only 16 h prior to addition of Alamar Blue. Plates were read after 6 h.
As for `Cc1cc(=O)[nH]c(=S)[nH]1`, the result was inactive. Consider `COCCOCCOC`, for which the outcome was inactive.

Take `CCCCCCC(=O)OCC`: the outcome was inactive. On the same count and under the same terms, the result for `Oc1ccc2c(c1)OC[C@@H](N1CCC(O)(c3ccc(F)cc3)CC1)[C@H]2O` reads “inactive”.

`Cc1cccc([N+](=O)[O-])c1C`: the outcome was inactive. Turning to `CC(=O)Oc1ccccc1C(=O)O`, the result was inactive.

For the compound `COc1cc(C=O)ccc1O`, the result was inactive. Take `CCOC(=O)CCC(=O)OCC`: the result was inactive. As to `O=c1c(O)c(-c2ccc(O)c(O)c2)oc2cc(O)cc(O)c12`, the half-maximal activity concentration (AC50) (commonly the concentration at which the activity in the assay is half-maximal) is 24.4 µM (active). Consider `CC1(C)NC(=O)NC1=O`, for which the outcome was inactive. Consider `CCCCCC(=O)O`, for which the outcome was inactive.

Turning to `Cc1ccc(C)c(O)c1C`, the result was inactive. Still for that read-out and setting: the result for `c1cc(-c2ccncc2)ccn1` reads “inactive”. The same measure, in the same setting: next, `O=C(O)Cc1ccccc1Nc1c(Cl)cccc1Cl`: “inactive”; `Cc1ccc(Cl)cc1`: “inactive”; `C=CCOC(=O)c1ccccc1C(=O)OCC=C`: “inactive”. Turning to `COc1ccc(S(=O)(=O)N2C(=O)[C@@](c3ccccc3OC)(N3C[C@H](O)C[C@H]3C(=O)N(C)C)c3cc(Cl)ccc32)c(OC)c1`, the outcome was inactive. Still for that read-out and setting: next, `CC(=O)OCCOCCOCCOC(C)=O`: “inactive”; `O=C(OCCCCCOC(=O)c1ccccc1)c1ccccc1`: “inactive”; `CC(C)c1ccc(C(=O)N=C(N)N)cc1S(C)(=O)=O`: “inactive”. Still for that read-out and setting: the result for `CCCCCCCC=O` reads “inactive”; that for `Cc1ccc(N(C)C)cc1`, “inactive”. Still for that read-out and setting: next, `NC(=O)Cn1c(=O)cc(CCN2CCN(c3nccc4sccc34)CC2)c2ccc(F)cc21`: “inactive”; `Cc1ccc(C(C)C)c(O)c1`: “inactive”; `Cc1cccc(C)c1O`: “inactive”. Turning to `FC(F)(F)C(F)(F)C(F)(F)C(F)(F)C(F)(F)C(F)(F)CCI`, the outcome was inactive. Regarding `CC1(C)CC(N=C=O)CC(C)(CN=C=O)C1` (stereo not given), the outcome was inactive. Consider `CCCCCCCCCCCC(=O)OC`, for which the outcome was inactive. Same read-out and setting: the result for `CC=Cc1ccc(O)c(OC)c1` reads “inactive”; that for `COc1ccc2c(c1)c(CC(=O)O)c(C)n2C(=O)c1ccc(Cl)cc1`, “inactive”. Turning to `Clc1cc(Cl)c(Cl)cc1Cl`, the outcome was inactive. Turning to `CCOc1ccc2c(c1)C(C)=CC(C)(C)N2`, the outcome was inactive. With `COc1cc(-c2nc(NC(=O)c3cc4cc(C)cc(C)c4n3CC(=O)O)sc2CCC2CCCCC2)c(OC)cc1Cl`, the AC50 is 3.77 µM (active). As for `CN1CCN(Cc2cc(-c3ccc4[nH]c(=O)oc4c3)co2)[C@@H](c2ccc(F)cc2)C1`, the result was inactive.

Take `CCNc1cccc(C)c1`: the result was inactive.

Consider `CCCCCCCCCCCCCO`, for which the AC50 was 38.8 µM (active). For the compound `C=CCc1ccc(O)c(OC)c1`, the outcome was inactive. For `C1CCC(SSC2CCCCC2)CC1`, the AC50 was 32.7 µM (active). In the case of `CCCCCCCCCCC`, the outcome was inactive.

Take `CN[C@H]1CC[C@@H](c2ccc(Cl)c(Cl)c2)c2ccc(S(N)(=O)=O)cc21`: the concentration at half-maximal activity (AC50) was 15.2 µM (active).

The values above are taken from PubChem BioAssay (EPA / NIEHS).
